From PMC8769072, “Proteome‐scale mapping of binding sites in the unstructured regions of the human proteome” (Molecular Systems Biology, 2022)

Biological target: YES1 90-152, P07947
Sequence (P07947 90-152): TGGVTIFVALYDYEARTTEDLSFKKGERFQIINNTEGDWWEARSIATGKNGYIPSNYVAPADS

Selected by phage display, active:
FAGLPLPLPPTSQGLS [PROSER1, Q86XN7] confidence 3
TVELEEKRFRTLPLVP [ELL3, Q9HB65] confidence 3
QQQQQQLPALPPTPQQ [R3HDM2, Q9Y2K5] confidence 2
LLPPPPPGAPLPSLPF [SOBP, A7XYQ1] confidence 2
RPLPSPAPPPPQLLEA [KIF26A, Q9ULI4] confidence 2
HSSRELPSRPDGVLHV [VWA5B2, Q8N398] confidence 3
QPLPPAPTSVPPAAFP [PER1, O15534] confidence 2
NLEVKSLRALPATPAL [PDE4DIP, Q5VU43] confidence 2
TKTPPRDLPTIPGVTS [EIF4EBP1, Q13541] confidence 3
TSTLPPLPLPPLLPGD [CDK12, Q9NYV4] confidence 3
KDRPLPPAPLSPAPGP [MAP1A, P78559] confidence 3
DKPLPVPPTLRDLPPP confidence 4
SSENPYATIRDLPSLP [PEAR1, Q5VY43] confidence 4
AAVGVSKPLPSVPPSI [MADD, Q8WXG6] confidence 2
SRALPATPQLPSRSGV [WIPF1, O43516] confidence 3
TLTDLPLLPGVPMAGD [LRRC46, Q96FV0] confidence 2
VDPSKHIRPVPSLPDV [VPS54, Q9P1Q0] confidence 2
APTLPLPPPPGFPPLP [SETD1B, Q9UPS6] confidence 3
LPPPPPPDRPYSVGAE confidence 4
QPAVFPPSFRELPPPP [IFT52, Q9Y366] confidence 4
TAGPGRPLPQRPMPDQ [ZFHX2, Q9C0A1] confidence 2
RLSLEGLPSLPSMHEY [IRS2, Q9Y4H2] confidence 3
LPSLPLEPSLLSGVVQ [LRP10, Q7Z4F1] confidence 2
PTPSSPLPSVPVSVPA [PLEKHN1, Q494U1] confidence 3
LPLPPLPGAGIPPPPP [FMN2, Q9NZ56] confidence 2
VKRTLPSPPPEEAHLP [BSN, Q9UPA5] confidence 3
DMLPALLRPPEPLPTP [SLC39A5, Q6ZMH5] confidence 2
NLRALPLPPRPPATST [RNF223, E7ERA6] confidence 3
AAPTLGHRTLPLLPSL [PRRT4, C9JH25] confidence 2
PGRGLPQLPSSAYSVD [ST5, P78524] confidence 4
DKTSSIQSRPLPSPPK [BCAR1, P56945] confidence 2
SERELPQPPPLLSPQN [SAMD11, Q96NU1] confidence 4
LQRTLPSVPPDTKLSK [TCF24, Q7RTU0] confidence 2
MSGHTLPPLPVPGTNS [EPPK1, P58107] confidence 3
TFRWTSLTRELPPPPP [KMT2B, Q9UMN6] confidence 2
NQQKALPPPPASIPPP [FMN1, Q68DA7] confidence 2
ELPLLPPPPSLPTIGA [SETD5, Q9C0A6] confidence 3
PLPPPPPLPKIQPLEP [ZBTB21, Q9ULJ3] confidence 2
PQKEGERALPSIPKLA [PTK2, Q05397] confidence 3
QLGDLPPKPQLSDLPP [ASAP1, Q9ULH1] confidence 2
LPSAESLSRRPLPALP [EFS, O43281] confidence 3

Biological target: YAP1 169-207, P46937
Sequence (P46937 169-207): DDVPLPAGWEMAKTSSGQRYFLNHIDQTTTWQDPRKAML

Selected by phage display, active:
EYEKLPAYLATSPIPT [LPIN2, Q92539] confidence 3
ESLPSYLESSRVNTPV [ANK3, Q12955] confidence 4
ASEVGSPPSYSEALLD [LDLRAD3, Q86YD5] confidence 3
GSPMVPSYETSVSPQA [PIKFYVE, Q9Y2I7] confidence 2
LQEQQQQQMHLQPPSY [TRERF1, Q96PN7] confidence 2
TPRSSVELPPYSGTVL [USP10, Q14694] confidence 2
EAPPPYSPIGDDVQLL [ARHGAP5, Q13017] confidence 3
MPPPGYPHIPQALSTP [FOXJ3, Q9UPW0] confidence 4
SPQLPQYPGLQQAQTM [MED12L, Q86YW9] confidence 3
SLDALKVFDGIPPPYD [RPL13AP3, Q6NVV1] confidence 2
MGDLPPYPERPAQQPP [RSPH6A, Q9H0K4] confidence 2
IAPPQYVTTSASNIVS [ARID2, Q68CP9] confidence 4
SPPAYHMHVFDRPYPL [CUEDC1, Q9NWM3] confidence 3
PPPSYAATIASKLAIH [KLF5, Q13887] confidence 3
HQQPPPYPLMHHQMPP [SMARCC1, Q92922] confidence 3
AYPPSYPSAMSPTHHL [FNDC3B, Q53EP0] confidence 2
PTMTPPPYLPGPNASP [FOXI1, Q12951] confidence 4
AEFQPPYFPPPYPQPP [TFAP2E, Q6VUC0] confidence 2
QALPDYSLGPHYTSQK [CSRNP1, Q96S65] confidence 2
SPSQYINEENLPVYPD [KNL1, Q8NG31] confidence 2
APPPPGYHQNGVIRNQ [MYO1E, Q12965] confidence 3
